# Measurements: PubChem BioAssay AID449762 (Southern Research Specialized Biocontainment Screening …, 2010)
# In all, about 330,000 compounds went through this assay and about 1,900 (0.58%) were called active. Roughly 4% stayed inconclusive and do not appear here. The list is a sample of the results. Entries with a potency or affinity are not part of this list. Values without a mark were called inactive. Cut-off read from the data, not from the text of the source: inconclusive = inhibition above about 70% without an active follow-up result; inactive = below that.
# Assay: M. tuberculosis growth inhibition, HTS (AID 449762);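 note: bacterial growth assessed after seven days of incubation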
# Settings: M. tuberculosis H37Rv growth inhibition, 7H9 media; at 25 µM; hits give high values
row,Structure (SMILES),inhibition [%]
1,CC1Sc2ccc(S(=O)(=O)CCC(=O)Nc3ccccc3Cl)cc2NC1=O (centres undefined),0.85
2,CCOC(=O)C1CCN(CC(O)COc2ccc(C(C)=O)cc2)CC1 (centres undefined),-0.99
3,CCOC(=O)C1CCN(CC(O)COc2ccc(C(=O)CC)cc2)CC1 (centres undefined),-15.2
4,COC(=O)c1ccc(CNC(=O)COC(=O)c2cccs2)cc1,12.5
5,COc1ccc(/C=C2\N=C(C)N(c3ccc4ccccc4c3)C2=O)cc1OC,4.18
6,COc1ccccc1-c1nnc(NC(=O)c2ccc(S(=O)(=O)N3CCOCC3)cc2)o1,43.3
7,COc1cc(-c2nnc(NC(=O)c3ccc(S(=O)(=O)N4CCOCC4)cc3)o2)cc(OC)c1OC,5.07
8,CCCN(CC(=O)Nc1ccccc1OC)C(=O)c1ccccn1,0.49
9,C=CCN1C(=O)c2ccc(C(=O)N(C)CC(=O)Nc3cccc(F)c3)cc2C1=O,0
10,CCOC(=O)c1c(C)[nH]c(C(=O)OCC(=O)NCc2ccc(OC)c(OC)c2)c1C,3.95
11,COc1ccc(C)cc1Nc1n[n+](-c2ccccc2)c(-c2cc(OC)c(OC)cc2Br)s1,62.1
12,COc1ccc(C)cc1Nc1n[n+](-c2ccccc2)c(-c2cccc(Cl)c2Cl)s1,60
13,COC(=O)C1=C(C(=O)OC)[C@@H]2N(C)c3ccc(OC)cc3[C@@]23C[C@@H](C(=O)OC)N(C(=O)CC(C)C)C3=N1,-3.14
14,O=C(C1=C(O)C(=O)N(Cc2ccco2)C1c1ccccc1F)c1cccs1 (centres undefined),12.7
15,Cc1cc(C)n(-c2ccc(F)cc2CN2CCN(C3CCCC3)C(CCO)C2)n1 (centres undefined),8.29
16,C=C(C)C1CC=C(CN2CC(C)OC(C)C2)CC1 (centres undefined),-4.9
17,C=C(C)C1CC=C(CN2CCC(O)CC2)CC1 (centres undefined),-0.8
18,CCOC(=O)c1c(/N=C/N(C)C)sc(/C=N/Nc2ccccc2)c1-c1ccc(Cl)cc1,69
19,CCOC(=O)c1c(/N=C/N(C)C)sc(/C=N/Nc2ccccc2)c1-c1ccccc1,4.1
20,CN(CC(=O)NCc1ccccc1)S(=O)(=O)c1cnc[nH]1,2.4
21,Cc1cc(C)cc(OCC(=O)OCC(=O)NC2CCCCCC2)c1,2.47
22,CSc1ncnc2c1cnn2-c1ccc(C)cc1C,6.4
23,Cc1ccc(-n2ncc3c(SCC(=O)Nc4cc(C)on4)ncnc32)c(C)c1,-4.04
24,O=C(NCc1cccnc1)C1CCCN(S(=O)(=O)c2ccc(Cl)cc2)C1 (centres undefined),-6.29
